Laboratory results taken from PubChem BioAssay AID652154 (Broad Institute, 2013).
Several values for one entry are separate records, joined by “and”; a condition that tells them apart may be missing. Equal values may be shown once. Hit rate of the full screen: of about 360,000 compounds, about 4,200 (1.2%) were called active. This is one part of a sample in which actives are shown more often than they occur.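 How the source made its calls: active means mean replicate inhibition at least 60% with every replicate also reaching 60%; inconclusive means only one of the two criteria is met; inactive means mean below 60% and not all replicates reaching 60%.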 A structure can be active in one record and inactive in another.

Experiment: PAX8 transcriptional activity inhibition in RMG-I – RMG-I cells, luciferase, single concentration, primary screen (AID 652154);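 further: luciferase light reporting Pax8 driven TPO promoter activity; plate controls were median of neutral control wells for no effect and mitoxantrone controls for full effect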
Conditions: RMG-I TPO-luciferase reporter, SteadyGlo, 24 h; at 12.6 µM; stronger effect = higher value

Structure (SMILES)	inhibition
CCN(CC)CCN(C(=O)c1ccc2c(c1)CCCC2)c1nc2c(OC)cccc2s1	14.3% (inactive)
CCCNC(=O)Nc1ccc2c(c1)C(=O)N(C)C[C@@H](OC)[C@H](C)CN(CCC)[C@@H](C)CO2	-1.74% (inactive)
Cc1noc(C)c1NC(=O)N(C)C[C@H]1OCCCC[C@H](C)Oc2ccc(NC(=O)Nc3ccccc3)cc2C(=O)N([C@H](C)CO)C[C@@H]1C	8.48% (inactive)
Cn1c(=O)c2c(-c3cccc(Br)c3)c(C#N)c(N)nc2n(C)c1=O	4.92% (inactive)
C[C@@H]1CN([C@H](C)CO)S(=O)(=O)c2ccc(C3=CCCC3)cc2O[C@H]1CN(C)C(=O)Nc1ccc2c(c1)OCO2	8.58% (inactive)
C[C@H]1CCCCO[C@@H](CN(C)Cc2ccncc2)[C@@H](C)CN([C@@H](C)CO)C(=O)c2cc(NC(=O)Nc3ccc(F)cc3)ccc2O1	-6.76% (inactive)
COc1cc(SC)ccc1C(=O)Nc1nc(C)cs1	72.7% (active)
CC(C)(C)OC(=O)NCCCCCNC(=O)c1nc[nH]c1C(=O)NCc1ccccc1	8.72% (inactive)
C[C@@H]1CCCCO[C@H](CN(C)S(=O)(=O)c2ccc(Cl)cc2)[C@H](C)CN([C@@H](C)CO)C(=O)c2cc(NS(=O)(=O)c3cccs3)ccc2O1	35.2% (inactive)
CCCN1[C@H](C(=O)N2CCOCC2)[C@@H](CO)[C@@H]2Cn3c(ccc(/C=C/c4ccccc4)c3=O)[C@@H]21	78.4% (active)
C[C@@H]1CN([C@H](C)CO)C(=O)c2cccc(NC(=O)c3nc4ccccc4s3)c2O[C@H]1CN(C)Cc1ccccc1	-1.34% (inactive)
Cn1cnc(CCNC(=O)C[C@H]2CC[C@@H]3[C@H](COC[C@@H](O)CN3C(=O)Nc3ccc(Cl)cc3)O2)c1	-17.8% (inactive)
C[C@@H]1CCCCO[C@@H](CN(C)Cc2ccccc2)[C@H](C)CN([C@H](C)CO)C(=O)c2cc(NS(=O)(=O)c3cccs3)ccc2O1	6.46% (inactive)
COc1cccc(/C=N/Nc2ncc(C(F)(F)F)cc2Cl)c1O	63.6% (active)
COc1ccc(NC(=O)Nc2ccc3c(c2)C(=O)N([C@H](C)CO)C[C@H](C)[C@H](CN(C)S(=O)(=O)c2ccc(Cl)cc2)OCCCC[C@H](C)O3)cc1	26.6% (inactive)
COc1ccc(NC(=O)Nc2ccc3c(c2)C(=O)N([C@@H](C)CO)C[C@H](C)[C@@H](CN(C)C(=O)NC2CCCCC2)O3)cc1	-4.33% (inactive)
COc1cc(OC)c(C(=O)Nc2ccccc2-c2ccccc2)cc1OC	-10.7% (inactive)
COc1ccc2c3c(n(C)c2c1)[C@@H](CO)N(Cc1ccncc1)CC31CN(C(=O)C2CCC2)C1	7.29% (inactive)
Cn1cnc(S(=O)(=O)N2C[C@@H]3N[C@H](C2)C3c2ccc(-c3ccccc3F)cc2)c1 (stereo not given in full)	77.5% (active) and 26.1% (inactive)
OC[C@H]1[C@@H](c2ccc(-c3ccccc3F)cc2)[C@@H]2CN(Cc3ccncc3)CCCCN12	17.2% (inactive)
Cc1ccc(NC(=O)O/N=C/c2cccc([N+](=O)[O-])c2)cc1	-64.7% (inactive)
CCC(=O)N(C)C[C@@H]1Oc2cc(-c3ccccc3OC)ccc2S(=O)(=O)N([C@H](C)CO)C[C@H]1C	-9.48% (inactive)

Structure (SMILES)	inhibition
Cc1ccc(-c2cn3cc(C)ccc3n2)cc1	91.9% (active)
COc1ccccc1S(=O)(=O)N[C@@H]1CC[C@H](CC(=O)N2CCOCC2)O[C@@H]1CO	3.09% (inactive)
O=C(C[C@@H]1C=C[C@H](NC(=O)Nc2ccccc2F)[C@@H](CO)O1)NCc1ccccc1	1.09% (inactive)
COc1ccnc(Oc2ccccc2)c1-c1ncn[nH]1	84.6% (active)
Cc1ccc(S(=O)(=O)Nc2ccc3c(c2)C(=O)N([C@@H](C)CO)C[C@@H](C)[C@H](CN(C)C(=O)Nc2cccc4ccccc24)OCCCC[C@H](C)O3)cc1	22.8% (inactive)
CO[C@@H]1CN(C)C(=O)c2cc(NC(=O)C3CC3)ccc2OC[C@H](C)N(CC2CC2)C[C@H]1C	7.02% (inactive)
Cc1ccc(S(=O)(=O)Nc2ccc3c(c2)C(=O)N([C@H](C)CO)C[C@@H](C)[C@@H](CN(C)C(=O)CCC(F)(F)F)OCCCC[C@@H](C)O3)cc1	-2.28% (inactive)
CC[C@]1(O)C[C@@H]2CN(CCc3c([nH]c4ccccc34)[C@@](C(=O)OC)(c3cc4c(cc3OC)N(C)[C@H]3[C@@](O)(C(=O)OC)[C@H](OC(C)=O)[C@]5(CC)C=CCN6CC[C@]43[C@@H]65)C2)C1	94.6% (active)
COc1ccccc1NC(=O)N1CC(=O)N2[C@H](CO)[C@H](c3ccc(C#Cc4ccccc4)cc3)[C@H]2C1	-18.8% (inactive)
O=C(Nc1ccc2c(c1)OCO2)N[C@@H]1CC[C@H](CC(=O)N2CCN(c3ccccc3)CC2)O[C@@H]1CO	-5.75% (inactive)
C[C@@H]1CN([C@H](C)CO)S(=O)(=O)c2ccc(/C=C/c3ccccc3)cc2O[C@@H]1CN(C)Cc1ccccc1	31% (inactive)
Cc1ccc(S(=O)(=O)NC(C(=O)N2CCOCCOCCOCCOCC2)c2ccccc2)cc1 (stereo not given)	5.5% (inactive)
C[C@@H]1CN([C@H](C)CO)S(=O)(=O)c2ccc(C#CC3CCCC3)cc2O[C@@H]1CN(C)C(=O)Cc1ccncc1	90.6% (active)
C[C@@H]1CN([C@H](C)CO)C(=O)c2cc(NS(=O)(=O)c3cccs3)ccc2O[C@@H](C)CCCCO[C@H]1CN(C)Cc1ccc(C(F)(F)F)cc1	96.8% (active)
COC(=O)C[C@@H]1CC[C@H]2[C@H](COc3ccc(NC(=O)c4ccccc4F)cc3C(=O)N2C)O1	9.97% (inactive)
C[C@H]1CN([C@@H](C)CO)C(=O)c2cccc(NS(=O)(=O)c3ccc(Cl)cc3)c2O[C@H]1CN(C)Cc1ccc2c(c1)OCO2	4.78% (inactive)
Cc1cc(C(=O)N/N=C\C(Br)=C\c2ccccc2)c(C)o1	63% (active)
Cc1nn(CC(=O)Nc2ccc(N(C)C)cc2)c(C)c1[N+](=O)[O-]	13.9% (inactive)
N#C[C@@H]1N[C@@H](CO)[C@@H]1c1ccc(C#Cc2ccccc2F)cc1	-118% (inactive)
C[C@H]1CN([C@@H](C)CO)C(=O)c2c(c3ccccc3n2C)-c2ccccc2CO[C@@H]1CN(C)Cc1ccc2c(c1)OCCN2C	-18% (inactive)
Cc1[nH]c2ccccc2c1C(=O)COC(=O)c1c(-c2ccccc2)noc1C	20.4% (inactive)
O=C(C[C@@H]1CC[C@@H]2[C@H](COC[C@@H](O)CN2C(=O)c2ccccc2F)O1)N1CCOCC1	5.42% (inactive)

Structure (SMILES)	inhibition
C[C@@H]1CN([C@@H](C)CO)S(=O)(=O)c2ccc(C3=CCCCC3)cc2O[C@@H]1CN(C)Cc1cccc(C(=O)O)c1	-22.5% (inactive)
O=C(CC1CC1)N1CC[C@@H]2[C@H](CO)Nc3ccc(-c4ccc(F)cc4)cc3[C@@H]21	14% (inactive)
C[C@H]1CN([C@@H](C)CO)C(=O)Cc2cc(NC(=O)NC3CCCCC3)ccc2O[C@H]1CN(C)S(=O)(=O)c1cccs1	11.1% (inactive)
COc1ccc(S(=O)(=O)N(C)C[C@H]2OCCCC[C@@H](C)Oc3ccc(NS(=O)(=O)c4ccc(C)cc4)cc3C(=O)N([C@@H](C)CO)C[C@@H]2C)cc1	36.3% (inactive)
C[C@H](CO)N1C[C@H](C)[C@H](CN(C)C(=O)Nc2ccc3c(c2)OCO3)Oc2ccc(NS(=O)(=O)c3ccc(Cl)cc3)cc2CC1=O	-20.9% (inactive)
O=c1ccc2c(-c3ccccc3S(=O)(=O)O)c3ccc(O)c(O)c3oc-2c1O	65.9% (active)
Cc1ccc(S(=O)(=O)Nc2ccc3c(c2)C(=O)N([C@H](C)CO)C[C@H](C)[C@@H](CN(C)Cc2ccccc2)OCCCC[C@H](C)O3)cc1	-7.59% (inactive)
COc1ccc2c3c([nH]c2c1)[C@H](CO)N(C(=O)C1CCCCC1)CC31CCN(C(=O)c2ccncc2)CC1	3.94% (inactive)
CO[C@@H]1CN(C)C(=O)c2ccc(NC(=O)Nc3c(C)noc3C)cc2OC[C@H](C)N(CC2CC2)C[C@H]1C	4.7% (inactive)
C[C@H](CO)N1C[C@H](C)[C@H](CN(C)C(=O)Nc2ccc(F)cc2)Oc2ncc(-c3cc4ccccc4o3)cc2C1=O	23.1% (inactive)
Cc1ccc(C(=O)OC(C)CN2CCOCC2)cc1 (stereo not given)	-27.6% (inactive)
Clc1ccc2nc(-c3ccccc3)nc(C(Cl)Cl)c2c1	32.4% (inactive)
Cc1cccc(-c2nc3ccc(C(=O)NCCN4CCN(C)CC4)cc3nc2-c2cccc(C)c2)c1	50.9% (inactive)
CC(C)NC(=O)N1CCCCN2[C@@H](CO)[C@@H](c3ccc(C#Cc4ccccc4)cc3)[C@@H]2C1	1.5% (inactive)
CO[C@H]1CN(C)C(=O)c2ccc(NC(=O)C3CCC3)cc2OC[C@@H](C)NC[C@H]1C	9.77% (inactive)
COc1ccc(CN2[C@H](CO)[C@@H]3c4ccccc4N(C(=O)C4CC4)C[C@@H]32)cc1	5.67% (inactive)
C[C@H](CO)N1C[C@H](C)[C@H](CN(C)S(=O)(=O)c2ccc(F)cc2)OCCCC[C@H](C)Oc2ccc(NS(=O)(=O)c3ccc(Cl)cc3)cc2C1=O	87.4% (active)
CCCN(C)C[C@H]1OCCCC[C@@H](C)Oc2ccc(NC(=O)CCC(F)(F)F)cc2C(=O)N([C@H](C)CO)C[C@H]1C	8.93% (inactive)
COc1ccccc1C#Cc1ccc2c(c1)O[C@@H](CN(C)Cc1cncnc1)[C@H](C)CN([C@@H](C)CO)S2(=O)=O	74.3% (active)
C=C1C(=O)OC2C1CCC(C)=CCCC1(C)OC21 (stereo not given)	108% (active)
Cn1cnc(S(=O)(=O)N2C[C@@H]3N[C@H](C2)C3c2ccc(/C=C/c3ccccc3)cc2)c1 (stereo not given in full)	-2.85% (inactive) and -1.61% (inactive)
